# HPGD inh – qHTS Assay for Inhibitors of HPGD (15-Hydroxyprostaglandin Dehydrogenase) | purified HPGD, NADH fluorescence kinetic, PGE2 substrate | 150,000 compounds, 4.3% hits | 15-hydroxyprostaglandin dehydrogenase [NAD(+)] (Homo sapiens), P15428 | Potency, µM, without a hit: top-dose activity change, negative = inhibition, usual class: inhibitors | AID 894, 2007; note: potency is the fitted concentration of half-maximal effect
#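 NADH formation kinetics: reaction with 30 uM PGE2 and 1 mM NAD+ (final), 20 nM enzyme, Tris-HCl pH 8 with Tween 20, after 15 min compound preincubation at room temperature. Fluorescence change, last versus first of five reads.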
# PNC inhibitor – High Content Assay for Compounds that inhibit the Assembly of the Perinucleolar Compartment | PC3M PTB-GFP, PNC prevalence imaging, 16 h; stronger effect = lower value | activity change (PNC), negative = inhibition, % at 10 µM | 140,000 compounds, 3.1% hits;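 active = readout at or below -70, meaning at least 70% loss of cells showing the perinucleolar compartment, a nuclear body marking cancer cells; inconclusive = readout between -30 and a set limit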;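 note: plate controls were DMSO wells for no effect and camptothecin positive control wells for full effect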
#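 Read-out is percentage of cells bearing a perinucleolar compartment, from automated 20x imaging of fixed, Hoechst-stained PC3M PTB-GFP cells. Cells were seeded 4 h, then exposed 16 h to compound (23 nl of library stock) in duplicate plates.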
# ALDH1A1 inh – qHTS Assay for Inhibitors of Aldehyde Dehydrogenase 1 (ALDH1A1); Aldehyde dehydrogenase 1A1 (Homo sapiens), P00352; Purified ALDH1A1, NADH fluorescence, propionaldehyde substrate; AID 1030, 2008; Potency, µM (titrated, usually from 75.3 µM), for the others: at the top dose activity, negative = inhibition, usual class: inhibitors; 220,000 compounds, 7.3% hits;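 note: potency is the fitted concentration of half-maximal effect; plate controls were no enzyme wells and a reference inhibitor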
# Target sequence (P00352 whole entry, looked up): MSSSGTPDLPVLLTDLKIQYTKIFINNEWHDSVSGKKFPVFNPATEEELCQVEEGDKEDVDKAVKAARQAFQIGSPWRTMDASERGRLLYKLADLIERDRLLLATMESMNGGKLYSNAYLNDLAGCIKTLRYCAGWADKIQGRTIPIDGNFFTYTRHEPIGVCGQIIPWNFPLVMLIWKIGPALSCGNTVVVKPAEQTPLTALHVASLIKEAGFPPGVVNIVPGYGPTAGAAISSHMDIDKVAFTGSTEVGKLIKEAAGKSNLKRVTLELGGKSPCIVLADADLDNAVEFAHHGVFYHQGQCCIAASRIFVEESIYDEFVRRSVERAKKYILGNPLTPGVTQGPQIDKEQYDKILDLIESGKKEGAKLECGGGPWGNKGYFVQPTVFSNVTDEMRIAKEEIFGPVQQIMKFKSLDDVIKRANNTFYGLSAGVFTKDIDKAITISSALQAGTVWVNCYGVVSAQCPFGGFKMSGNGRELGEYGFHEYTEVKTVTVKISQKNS
# * = called active by the depositor; ? = inconclusive; nt = not tested or not shown; [ ] = another dose, or the depositor's remark. Only some compounds are listed: those with a hit (about 11% of all), similar ones and a draw of the others. Unless noted, calls come from the whole dose curve; as a rule, active = well fitted inhibition curve with a large enough effect (not every such curve was filed as active); inconclusive = small, poorly fitted or top-dose-only effect, or another doubt; inactive = no such curve, though single readings can be large or run the other way. Unless noted, % is set by controls: 0 for no effect and ±100 for the full control effect.
SMILES,HPGD inh,PNC inhibitor,ALDH1A1 inh
CC(C)=CCC1=C(O)[C@](O)(CC=C(C)C)C(=O)C(C(=O)CC(C)C)=C1O,-14%,nt,-7%
O=C(Nc1cccnc1)c1noc2c1CCCC2,-14%,-3,22µM*
O=C(O)CCCn1cc(NC(=O)COc2ccc([N+](=O)[O-])cc2)cn1,nt,nt,15%
Cc1ccc(OCc2nnc(NC(=O)OCC(C)C)s2)c(C)c1,-12%,33,1%
Cc1ccc2oc3c(c(=O)c2c1)C(c1ccc(F)cc1)N(CCCN1CCOCC1)C3=O (stereo not drawn),-25%,-25,3.5µM*
CC(=O)Cc1nsc(Nc2ccc3c(c2)OCCO3)n1,20µM*,?,3.2µM*
COc1ccccc1NC(=S)NCCSc1ccc(Cl)cc1,-10%,11,0%
N#Cc1cccc(NC(=O)COC(=O)CCc2nc3ccccc3c(=O)[nH]2)c1,nt,nt,1%
CC(=O)c1cccc(NC(=O)COC(=O)c2ccc3c(c2)OCCO3)c1,nt,nt,3%
O=C1CCC2(CC1)NC(=O)N(c1ccccc1)N2,nt,nt,4%
NCCCNCCSP(=O)(O)O,-9%,nt,3%
COc1cccc(Cn2c(=O)c(C)nc3cnc(Nc4ccccc4)nc32)c1,nt,nt,-4%
CCC(C)(C)NC(=O)C(c1ccc(F)cc1)N(Cc1ccc(OC)cc1)C(=O)c1cnccn1 (stereo not drawn),nt,nt,0%
COC(=O)[C@@H]1C[C@H]1[C@@H](NC(=O)c1cc(C)on1)c1ccccc1,-5%,nt,2%
CCC(OC(=O)c1cccs1)C(=O)NCc1ccco1 (stereo not drawn),-15%,-101*,22µM*
CC(C)Cn1cc(F)c(=O)n(CC(C)C)c1=O,nt,nt,-16%
CC/C=C\C/C=C\C/C=C\C/C=C\C/C=C\CCC(=O)O[C@H](COCCCCCCCCCCCCCCCC)COP(=O)([O-])OCC[N+](C)(C)C,-3%,nt,-7%
CCOc1cc(C=O)cc(Br)c1OCC(N)=O,nt,nt,7.9µM*
O=C(Nc1sc2c(c1C(=O)O)CCCCC2)c1ccco1,18µM*,?,25µM*
Cc1c(C(=O)O)cccc1-n1c(C)cc(C=O)c1C,nt,nt,22µM*
O=C(O)C1CCN(C(=O)CSc2nc3ccccc3s2)CC1,nt,nt,-16%
Clc1ccccc1OCCCCN1CCCC1,3%,-21,-5%
Cc1cc(NC(=O)CSc2ncn(-c3ccccc3)n2)no1,-1%,18,?
O=C(c1ccco1)N1CCCN(C(=O)c2ccco2)CC1,-5%,19,1%
O=C1CN(c2nc3nonc3nc2N2CCCCC2)CCN1,nt,nt,-13%
SMILES,HPGD inh,PNC inhibitor,ALDH1A1 inh
COc1cccc(-c2cc(C(F)(F)F)n3nc(C(=O)N4CCCCC4c4cccnc4)cc3n2)c1 (stereo not drawn),nt,nt,22µM*
CC(=O)Nc1ccc(S(=O)(=O)NCCSCc2ccco2)cc1,-6%,21,3%
CC1(C)CC(=O)c2cc(NC(=O)c3ccccc3)c(=O)oc2C1,nt,0,?
O=C(CSc1nc(-c2ccccc2F)nc2nc[nH]c12)Nc1c(Cl)cc(Cl)cc1Cl,-15%,7,10%
CCCOc1ccc(C2c3c(oc4cc(C)c(C)cc4c3=O)C(=O)N2CCCN(C)C)cc1OCC (stereo not drawn),-12%,31,-14%
CC(C)CC(NC(N)=O)C(=O)Nc1ccc2c(c1)OCO2 (stereo not drawn),nt,nt,18µM*
Cc1ccc(/C=N/NC(=O)CSc2nc3ccccc3s2)o1,14µM*,-3,11µM*
COC(=O)N/N=C/c1cc(C)n(-c2cccc3ccccc23)c1C,-12%,26,-2%
CCC(=O)N1CCN(c2nc(C)nc3sc(C)c(C)c23)CC1,?,48,0%
COC(=O)C1=C(C)NC(=S)NC1c1ccc(-c2cccc(Cl)c2)o1 (stereo not drawn),-28%,-8,2µM*
Fc1ccccc1-c1nc(-c2ccccc2)no1,-20%,-100*,1%
Cc1ccc(S(=O)(=O)Nc2cccc3ncccc23)s1,28µM*,?,13µM*
CC(Sc1nc2ccccc2o1)C(=O)O (stereo not drawn),-10%,-15,-2%
CCc1c(C)sc(NC(=O)c2cccs2)c1C#N,?,11,?
Cc1cc(C)nc(NC(=O)c2cc([N+](=O)[O-])cc([N+](=O)[O-])c2)n1,-3%,-113*,?
Fc1ccc(N2CCN(Cc3cnc(Cl)s3)CC2)cc1,nt,nt,9%
O=C(COC(=O)Cn1cnc2ccccc21)NCCCc1ccccc1,nt,nt,8%
C=CCOC(=O)C1=C(C)OC(N)=C(C#N)C1c1ccc2c(c1)OCO2 (stereo not drawn),?,39,?
COc1cc(C)ccc1OCCOc1cc(C)ccc1Cl,2.2µM*,-11,?
COc1cc2nc(CN3CCN(S(=O)(=O)c4ccc(Cl)cc4)CC3)[nH]c(=O)c2cc1OC,nt,nt,12%
O=C(N/N=C/C1=C(N2CCOCC2)C(=C\c2ccccc2)/CC1)Nc1ccccc1,-18%,-9,?
COc1ccc(CSc2n[nH]c(C)n2)cc1[N+](=O)[O-],-27%,-16,10µM*
NC(=O)SCC(=O)Nc1cccc(Cl)c1,-22%,-13,0.6µM*
O=c1cnc2cnc(Oc3cccc(Cl)c3)nc2n1Cc1ccc(F)cc1,-14%,nt,-2%
O=C1c2ccccc2-c2onc3ccc(NCc4ccco4)c1c23,-7%,-16,?
SMILES,HPGD inh,PNC inhibitor,ALDH1A1 inh
CC(=O)N1N=C(c2cccc([N+](=O)[O-])c2)OC1c1ccc(Cl)cc1Cl (stereo not drawn),-2%,56,-3%
C(=C/c1ccccc1)/CN1CCN(C(c2ccccc2)c2ccccc2)CC1,-13%,nt,-7%[20.9 µM]
COc1cc(OC)nc(Oc2ccccc2C(=O)Oc2cccc(C)c2)n1,-6%,32,7%
c1ccc(COc2ccccc2CNC23CC4CC(CC(C4)C2)C3)cc1,nt,nt,-13%
N#Cc1c(-c2ccccc2Cl)cc(-c2ccccc2)nc1Br,25µM*,56,-1%
CN1[C@H](CC(=O)c2ccccc2)CCC[C@H]1C[C@@H](O)c1ccccc1,-5%,nt,4%
COc1ccc(OC)c(/C=N/NC(=O)c2cc3c(OC)c(OC)ccc3[nH]2)c1,-17%,-112*,-14%

# Screening results deposited in PubChem by National Center for Advancing Translational Sciences (NCATS).
